Test results as given in PubChem BioAssay (NCI).
About 83,000 compounds went through this panel and 20% of them were active in at least one assay; those are over-represented in the sample as a whole.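 Single-concentration screen, 48 h exposure, 96-well plates. Endpoint: percent growth. Below 10 = active.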 Activity calls are given as the source filed them.

tested on: HL-60(TB) leukemia; assay: NCI-60 one-dose screen, 48 h (100 = growth as untreated, 0 = no growth, -100 = all killed); settings: 10 µM unless noted

Row | Compound | growth
1 | COc1ccc(/C=C(\C#N)c2cc(OC)c(OC)c(OC)c2)cc1 | -31.4% (active)
2 | COc1ccc2oc3cc(NCCN(C)C)ccc3c(=O)c2c1 | 22% (inactive)
3 | COc1ccc(Cc2nc3cc(OC)c(OC)cc3c(=O)[nH]2)cc1 | 16.4% (inactive)
4 | COc1ccc2c(c1)C1(C(=O)N2)C(C#N)=C(c2ccccc2)Nc2c1c(-c1ccccc1)nn2-c1ccccc1 (stereo not given) | 3.96% (active)
5 | COc1ccc(CC(=O)Nc2nn3c(-c4cc(C(F)(F)F)cc(C(F)(F)F)c4)nnc3s2)cc1 | 52% (inactive)
6 | Oc1c(Br)cc(Cl)cc1C(c1cc(Cl)cc(Br)c1O)C(Cl)(Cl)Cl | 9.73% (active)
7 | CCC(=O)N1C/C(=C/c2ccc(Cl)cc2)C(=O)/C(=C/c2ccc(Cl)cc2)C1 | 4.88% (active)
8 | O=C(Nc1ccc(CN2CCOCC2)cc1)c1ccc(-c2cc(Cl)ccc2Cl)o1 | 28.8% (inactive)
9 | CCSc1nnc(NC(=O)COc2ccc(Cl)cc2C)s1 | 108% (inactive)
10 | COc1ccc(CC(C#N)c2ccc(Cl)cc2)cc1 (stereo not given) | 84% (inactive)
